Test results reported in PubChem BioAssay (NCI).
This is part of a sample that, as a whole, favours compounds with a hit. Of some 83,000 tested, about 20% had one in any assay.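 How to read the values: 0–100, growth inhibition (40 = 60% inhibited); 0, no net growth; -100 to 0, cell death (-40 = 40% of starting cells died; -100 = all dead).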 Unmarked numbers belong to inactive results. The source made the active and inactive calls. Rule for the calls: active = growth percent below 10; inactive = the rest.

Assays:
Assay in all cases: NCI-60 one-dose screen, 48 h (100 = growth as untreated, 0 = no growth, -100 = all killed)
Details in all cases: 10 µM unless noted
NCI-H23 lung = system: NCI-H23 lung
NCI-H226 lung = system: NCI-H226 lung
NCI-H322M lung = system: NCI-H322M lung
HOP-62 NSCLC = system: HOP-62 NSCLC
NCI-H460 lung = system: NCI-H460 lung
HOP-92 NSCLC = system: HOP-92 NSCLC
NCI-H522 lung = system: NCI-H522 lung
A549/ATCC NSCLC = system: A549/ATCC NSCLC
786-0 renal = system: 786-0 renal
COLO 205 colon = system: COLO 205 colon
DU-145 prostate = system: DU-145 prostate
K-562 leukemia = system: K-562 leukemia
MALME-3M melanoma = system: MALME-3M melanoma
MDA-MB-231 breast = system: MDA-MB-231 breast
RXF 393 renal = system: RXF 393 renal
SF-268 CNS = system: SF-268 CNS
SF-295 CNS = system: SF-295 CNS
SF-539 CNS = system: SF-539 CNS
UACC-257 melanoma = system: UACC-257 melanoma
M14 melanoma = system: M14 melanoma

| Compound | growth (NCI-H23 lung) [%] | growth (NCI-H226 lung) [%] | growth (NCI-H322M lung) [%] | growth (HOP-62 NSCLC) | growth (NCI-H460 lung) | growth (HOP-92 NSCLC) [%] | growth (NCI-H522 lung) | growth (A549/ATCC NSCLC) [%] | growth (786-0 renal) [%] | growth (COLO 205 colon) | growth (DU-145 prostate) | growth (K-562 leukemia) | growth (MALME-3M melanoma) | growth (MDA-MB-231 breast) | growth (RXF 393 renal) | growth (SF-268 CNS) | growth (SF-295 CNS) | growth (SF-539 CNS) | growth (UACC-257 melanoma) | growth (M14 melanoma) |
| --- | --- | --- | --- | --- | --- | --- | --- | --- | --- | --- | --- | --- | --- | --- | --- | --- | --- | --- | --- | --- |
| Oc1ccc(Cl)cc1-c1cc(-c2ccc(F)cc2)n[nH]1 | 53.5 | 92.7 | 68.1 | 62.5% | 42.5% | 64.6 | 60.9% | 62 | 85.6 | 81.7% | 75.9% | 63.2% | 77.8% | 27.3% | 73.4% | 63.6% | 49.2% | 90.1% | 96.6% | 76.6% |
| CCN1CCN(c2nc(NNC(=O)c3ccccc3)nc(N3CCN(C(c4ccccc4)c4ccccc4)CC3)n2)CC1 | 67.5 | 73 | 90.3 | 79.7% | 3.33% (active) | 59.3 | 65.8% | 54.2 | 66.4 | -57% (active) | 71.9% | 9.4% (active) | 4.38% (active) | 71.7% | 59.7% | 76.9% | 79.3% | 73.1% | 13.9% | 0.297% (active) |
| C=C[C@@H]1C[C@@H]2Cc3cc(F)ccc3N1O2 | 103 | 120 | 137 | 102% | 112% | 105 | 98.7% | 95.3 | 111 | 123% | 112% | 95.7% | 170% | 112% | 115% | 106% | 112% | 107% | 93.8% | 120% |
| COc1ccc(Nc2nn3c(C)cc(C)nc3c2C(=O)Nc2ccc(C)cc2)c(OC)c1 | 92.7 | 101 | 92.8 | 85.8% | 101% | 87.1 | 88.6% | 93.5 | 90.9 | 98.7% | 113% | 108% | 124% | 108% | 107% | 100% | 107% | 102% | 98.6% | 101% |
| COc1ccc(C(=O)N2NC(=O)/C(=C/c3ccc(Br)cc3)N=C2c2ccccc2)cc1 | 93.8 | 95.1 | 90.6 | 46.6% | 96.9% | 64.4 | 85.3% | 87.6 | 90.4 | 105% | 102% | 81.8% | 90.3% | 83.3% | 99.9% | 89.8% | 92.7% | 76.8% | 95.5% | 79.2% |
| COc1cc(/C(C#N)=C/c2ccc3c(c2OC)OCO3)cc2c1OCO2 | 30.9 | 89.9 | 35.2 | 31.2% | 9.09% (active) | 61.2 | -19.1% (active) | 27.9 | 33.7 | -3.05% (active) | 11.2% | 20.9% | 37.1% | 29.7% | -14.3% (active) | 47.1% | 6% (active) | 4.21% (active) | 62.2% | -3.69% (active) |
| COc1cc(C(=O)/C=C/c2c(C)n([O-])c3ccc(C(F)(F)F)cc3[n+]2=O)cc(OC)c1OC | 98.2 | 81.6 | 118 | 118% | 116% | 87.3 | -82.1% (active) | 94.1 | 101 | 46.2% | 91.3% | 52.9% | 106% | 99.6% | -35.4% (active) | 96.1% | 105% | 96.5% | 74.2% | 88.9% |
| CC(C)C1=CC2=C(C=O)C[C@@H]3[C@](C)(CCC[C@@]3(C)C(=O)OCC#CCN3CCCC3)[C@H]2CC1 | 62.2 | 75.7 | 96.2 | 84.9% | 76.8% | 45.9 | 59.9% | 67.4 | 75.2 | 86.5% | 96.3% | 30.8% | 81.8% | 89.3% | 72.6% | 86.9% | 79.7% | 63.9% | 86.6% | 75.9% |
| CCCCCCCCCCCCNC(=O)[C@H]1CSC(c2cc(Br)cs2)N1 (stereo not given in full) | 18.1 | 10.4 | 54 | -97.5% (active) | -48.4% (active) | 61.7 | -1.62% (active) | 71 | 38.3 | 108% | -48.2% (active) | -47.2% (active) | 13.1% | -77.9% (active) | -60% (active) | -72.4% (active) | 36% | -66.3% (active) | -22.3% (active) | -83.5% (active) |
| Clc1ccccc1-c1nc2ccccc2[nH]1 | 90 | 120 | 152 | 92% | 104% | 92.4 | 87.9% | 105 | 46.3 | 112% | 110% | 89.6% | 101% | 102% | 99.9% | 102% | 96% | 94.6% | 113% | 85.8% |
| Nc1cccc(Cl)c1N | 85.2 | 101 | 99.5 | 108% | 101% | 106 | 71.1% | 109 | 110 | 104% | 117% | 102% | 116% | 99.3% | 121% | 104% | 118% | 90.4% | 113% | 104% |
